Shown is part of a subset that was picked to be rich in hits.
C diff growth: inhibitors of Clostridium difficile growth | Clostridium difficile clinical isolate growth, OD600, 24 h; hits give low values | growth activity, negative = inhibition, % at 16 µg/mL (by protocol) | 86,000 tested, 0.25% active | AID 1259249;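 active = mean growth activity at or below -80% and every replicate also at or below -80%; inconclusive = mean at or below -80% but some replicate above -80%; inactive = mean growth activity above -80%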
T cruzi growth-1: inhibitors of T. cruzi proliferation | T. cruzi beta-gal in NIH3T3, GalScreen luminescence, 90 h | 77,000 tested, 5.9% active | inhibition, % at 8.34 µM;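 active = mean inhibition above about 93%, with at least 55% of replicates each passing it, limit read from the data, passing the limit was not always enough; inconclusive = only one of those two conditions holds; inactive = neither condition holds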
T cruzi growth-2: blocks T. cruzi growth in NIH3T3 host cells; shares compounds with T cruzi growth-1; T. cruzi beta-gal in NIH3T3, GalScreen luminescence, 90 h; inhibition, % at 8.35 µM; 5,600 tested, 72% active;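 active = mean replicate inhibition above about 95% and at least 55% of replicates individually reaching it, limit read from the data; inconclusive = only one of the two criteria is met; inactive = neither criterion is met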
T cruzi growth-3: inhibitors of T. cruzi proliferation | 5,600 tested, 21% active | AID 651740 | T. cruzi beta-gal in NIH3T3, GalScreen luminescence, 90 h | shares compounds with T cruzi growth-1 | inhibition, % at 2.09 µM;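 active = mean inhibition above about 95%, with at least 55% of replicates also reaching it, limit read from the data; inconclusive = meets just one of the two conditions; inactive = meets neither condition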
3T3 cytotox: NIH/3T3 (mouse) viability loss; NIH/3T3 viability, CellTiter-Glo ATP luminescence, 90 h; 5,600 tested, 14% active; cytotoxicity (signal decrease), % at 8.35 µM; shares compounds with T cruzi growth-1;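 active = mean signal decrease across replicates above about 35% based on untreated-well scatter, with enough replicates individually passing, limit read from the data; inconclusive = no rule stated though some were filed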
NIH3T3 tox 2: NIH/3T3 (mouse) viability loss; shares compounds with T cruzi growth-1; NIH/3T3 viability, CellTiter-Glo ATP luminescence, 90 h; inhibition, % at 24.9 µM; 5,600 tested, 56% active; AID 651744;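 active = mean loss of cell viability signal at or above a set limit, and enough replicates individually reaching it; inconclusive = meets only the mean limit or only the replicate share; inactive = meets neither condition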
A number is an active result; – = inactive; ? = inconclusive; · = not tested or not shown; ! = not confirmed by another sample.

SMILES | C diff growth | T cruzi growth-1 | T cruzi growth-2 | T cruzi growth-3 | 3T3 cytotox | NIH3T3 tox 2
CC(C)C#Cc1ccc([C@H]2[C@@H](CO)N(C(=O)C3CCC3)[C@H]2C#N)cc1 | – | – | · | · | · | ·
C[C@@H]1CCCCO[C@@H](CN(C)S(=O)(=O)c2ccc(Cl)cc2)[C@H](C)CN([C@@H](C)CO)C(=O)c2cc(NS(=O)(=O)c3cccs3)ccc2O1 | – | 102.0 | 105.0 | – | – | –
C/C=C/c1ccc([C@@H]2[C@@H](CO)N3CCCCN(C(=O)Nc4ccccc4F)C[C@H]23)cc1 | – | – | · | · | · | ·
C[C@@H]1CN([C@@H](C)CO)C(=O)c2cc(NC(=O)Nc3cccc4ccccc34)ccc2O[C@@H](C)CCCCO[C@H]1CN(C)Cc1ccc(C(=O)O)cc1 | – | – | · | · | · | ·
N#Cc1ccc(-c2ccc([C@H]3[C@@H](CO)N4CCCCN(C(=O)Nc5ccc(F)cc5)C[C@@H]34)cc2)cc1 | – | 100 | 112 | – | – | –
COc1cccc(-c2ccc3c(c2)O[C@@H](CN(C)Cc2cccnc2)[C@H](C)CN([C@H](C)CO)S3(=O)=O)c1 | – | 112 | ? | – | 56 | 104
CC(C)CC#Cc1ccc2c(c1)O[C@H](CN(C)S(=O)(=O)c1ccc(F)cc1)[C@H](C)CN([C@@H](C)CO)S2(=O)=O | – | · | · | · | · | ·
C[C@@H]1CN([C@H](C)CO)S(=O)(=O)c2ccc(C#CC3CC3)cc2O[C@@H]1CN(C)Cc1ccccc1 | – | – | · | · | · | ·
Cc1ccc(S(=O)(=O)N(C)C[C@H]2OCCCC[C@@H](C)Oc3ccc(NC(=O)c4ccccc4)cc3C(=O)N([C@@H](C)CO)C[C@H]2C)cc1 | · | – | · | · | · | ·
OC[C@H]1[C@H](c2ccc(Br)cc2)[C@@H]2CN(Cc3cncnc3)CCCCN12 | – | 110 | 97 | – | – | –
COc1ccc(S(=O)(=O)N(C)C[C@H]2OCCCC[C@H](C)Oc3ccc(NC(=O)C4CCCCC4)cc3C(=O)N([C@@H](C)CO)C[C@@H]2C)cc1 | – | 106 | 105 | – | – | –
COc1ccc(CN(C)C[C@H]2Oc3c(NC(=O)c4nc5ccccc5s4)cccc3C(=O)N([C@@H](C)CO)C[C@@H]2C)cc1 | – | – | · | · | · | ·
O=C(C[C@@H]1CC[C@@H](NC(=O)Nc2ccc3c(c2)OCO3)[C@H](CO)O1)NCc1ccccc1 | – | – | · | · | · | ·
C[C@H]1CN([C@@H](C)CO)C(=O)c2cccc(NC(=O)c3nc4ccccc4s3)c2O[C@@H]1CN(C)Cc1ccc(C(F)(F)F)cc1 | · | – | · | · | · | ·
O=C(c1cnccn1)N1CC[C@@H]2[C@@H](CO)Nc3ccc(C#Cc4cccnc4)cc3[C@@H]21 | – | – | · | · | · | ·
C[C@@H]1CCCCO[C@@H](CN(C)C(=O)CCCN(C)C)[C@H](C)CN([C@@H](C)CO)C(=O)c2cc(NC(=O)C3CCCCC3)ccc2O1 | – | – | · | · | · | ·
C[C@H](CO)N1C[C@H](C)[C@H](CN(C)C(=O)C2CCCCC2)Oc2cc(Br)ccc2S1(=O)=O | – | – | · | · | · | ·
C[C@H](CO)N1C[C@H](C)[C@H](CN(C)CC2CCCCC2)Oc2c(NS(C)(=O)=O)cccc2C1=O | – | – | · | · | · | ·
CC(C)CC#Cc1ccc([C@H]2[C@H](CO)N3C(=O)CN(C(=O)c4ccccn4)C[C@@H]23)cc1 | – | · | · | · | · | ·
CN(C)CC#Cc1ccc([C@H]2[C@@H](CO)N3CCCCN(C(=O)Nc4ccc(F)cc4)C[C@@H]23)cc1 | – | – | · | · | · | ·
C[C@H](CO)N1C[C@H](C)[C@H](CN(C)Cc2ccccc2)Oc2cc(C#CC(C)(C)O)ccc2S1(=O)=O | – | – | · | · | · | ·
C[C@H](CO)N1C[C@H](C)[C@H](CN(C)Cc2ccncc2)Oc2c(NC(=O)Nc3ccc4c(c3)OCO4)cccc2C1=O | – | – | · | · | · | ·
CN1C(=O)c2cc(NC(=O)Cc3cccs3)ccc2OC[C@@H]2O[C@@H](CC(=O)N[C@H]3CCN(Cc4ccccc4)C3)CC[C@@H]21 | – | ? | – | – | – | –
C[C@H](CO)N1C[C@H](C)[C@@H](CN(C)C(=O)c2ccc3ccn(C)c3c2)OCc2cnnn2CCCC1=O | – | 117! | – | – | – | –
C[C@H]1CN([C@@H](C)CO)S(=O)(=O)c2ccc(C#Cc3ccc(F)cc3)cc2O[C@@H]1CN(C)S(=O)(=O)c1ccc(F)cc1 | – | ? | 95 | 113 | – | 68
SMILES | C diff growth | T cruzi growth-1 | T cruzi growth-2 | T cruzi growth-3 | 3T3 cytotox | NIH3T3 tox 2
O=C(N[C@H]1CC[C@@H](CCNS(=O)(=O)c2ccc(F)cc2)O[C@H]1CO)c1cccnc1 | · | – | · | · | · | ·
C[C@@H]1CN([C@H](C)CO)S(=O)(=O)c2ccc(C#CC3CC3)cc2O[C@@H]1CN(C)Cc1ccccc1F | – | – | · | · | · | ·
CCCNC(=O)C[C@H]1C[C@@H]2c3cc(NS(=O)(=O)c4ccccc4)ccc3O[C@@H]2[C@H](CO)O1 | – | – | · | · | · | ·
CCC(=O)N1CCCCN2[C@@H](CO)[C@H](c3ccc(C#Cc4ccccc4F)cc3)[C@@H]2C1 | – | 124 | 109 | – | 45 | 104
C[C@@H]1CN([C@@H](C)CO)C(=O)c2cc(/C=C/c3ccccc3)cnc2O[C@@H]1CN(C)S(=O)(=O)c1ccccc1 | – | – | · | · | · | ·
COc1ccccc1-c1ccc2c(c1)[C@H]1[C@H](CCN1C(=O)C1CC1)[C@@H](CO)N2 | – | 98 | 107 | – | – | –
CN1c2ccc(-c3ccccc3F)cc2[C@@H]2[C@@H](CCN2S(=O)(=O)c2ccccc2F)[C@@H]1CO | – | 115.9 | 100.1 | – | ? | 40.8
COc1ccc(C#Cc2ccc3c(c2)O[C@H](CN(C)C(=O)Nc2cccc(OC)c2)[C@@H](C)CN([C@@H](C)CO)S3(=O)=O)cc1 | · | 109 | 100 | 110 | ? | –
N#C[C@@H]1[C@H](c2ccc(C#Cc3ccccc3F)cc2)[C@@H](CO)N1C(=O)C1CCC1 | – | ? | – | – | – | 102
COc1ccc(S(=O)(=O)N2CCCCN3[C@H](CO)[C@H](c4ccc(C#CC(C)C)cc4)[C@H]3C2)cc1 | – | 102 | 105 | 98 | 72 | 73
CC(C)CC#Cc1ccc2c(c1)O[C@H](CN(C)C(=O)Cc1ccncc1)[C@H](C)CN([C@H](C)CO)S2(=O)=O | – | – | · | · | · | ·
Cc1cccc(-c2ccc(C3[C@@H]4CN(Cc5ccccc5)C[C@H]3N4)cc2)c1 (stereo not given in full) | – | · | · | · | · | ·
O=C(C[C@H]1CC[C@H]2[C@@H](COC[C@H](O)CN2C(=O)C2CC2)O1)NCc1ccncc1 | – | – | · | · | · | ·
O=C(C[C@H]1CC[C@H](NC(=O)C2CCOCC2)[C@H](CO)O1)NCC1CCCCC1 | – | – | · | · | · | ·
